{"source": "the supplement of paper PMC10681739", "data": [{"biological_target": "RUNX1 (UniProt Q01196)", "sequence (Q01196 whole entry)": "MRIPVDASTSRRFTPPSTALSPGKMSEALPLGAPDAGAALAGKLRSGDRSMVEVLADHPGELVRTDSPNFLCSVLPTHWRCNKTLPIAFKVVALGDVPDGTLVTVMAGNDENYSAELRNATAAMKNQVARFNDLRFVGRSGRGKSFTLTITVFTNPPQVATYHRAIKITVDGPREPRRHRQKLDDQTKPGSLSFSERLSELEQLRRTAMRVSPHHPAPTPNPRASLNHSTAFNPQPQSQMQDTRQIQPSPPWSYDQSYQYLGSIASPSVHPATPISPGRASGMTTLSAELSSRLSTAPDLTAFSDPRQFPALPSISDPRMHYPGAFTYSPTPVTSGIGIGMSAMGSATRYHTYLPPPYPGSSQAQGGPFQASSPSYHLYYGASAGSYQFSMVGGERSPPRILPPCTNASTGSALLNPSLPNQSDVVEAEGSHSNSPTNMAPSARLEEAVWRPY", "experiment": "RUNX1 binding intensity (PBM fluorescence) in presence of ETS1, normalised to RUNX1-only experiment (arbitrary fluorescence units); higher = stronger binding", "settings": "RUNX1 concentration 2 nM; ETS1 concentration 25 nM", "method": "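Cooperative gcPBM on 36-bp genomic probes with neighbouring ETS1 and RUNX1 sites. Recombinant human RUNX1 (2 nM) was incubated alone or with ETS1 (25 nM) and detected with anti-RUNX1 antibody plus Alexa488 secondary. Values are medians over 4 replicate spots; the RUNX1+ETS1 data were normalised to the RUNX1-only data. The probes sit in constant array flanks that are not printed.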", "values": [{"sequence": "GCGGCTGAGAACACAGGATGTGGCTTTTGGCAGATG", "RUNX1 binding intensity": 1680}, {"sequence": "TATGTCTGACTTCCGCTCGTGGTTTCCATCTTAGCC", "RUNX1 binding intensity": 2850}, {"sequence": "CTGCGTTTCCTCTGAGTTTTGCATGTTGAGGTTGGA", "RUNX1 binding intensity": 1280}, {"sequence": "TGGAAGAGGGCAGGAAGTGTTGTGGTCACTCCCACC", "RUNX1 binding intensity": 1530}, {"sequence": "TCAGAGACTTCCGCTCAGCAGCAGCTGCGGCCAGGC", "RUNX1 binding intensity": 1850}, {"sequence": "GAGAAAAGAGACTGAGGATGTGGTTTGGGGTGTGGG", "RUNX1 binding intensity": 1050}, {"sequence": "CAGGGTGGAAACAGGAAGAGAAACCACACTTAACCT", "RUNX1 binding intensity": 1070}, {"sequence": "GATGGGCGAGTCAGGAAACCACAGCTCTGAGGGTGG", "RUNX1 binding intensity": 1300}, {"sequence": "TGGAAGCGGCTTCCGGGGTGAATGCGGTTGGATCGT", "RUNX1 binding intensity": 3030}, {"sequence": "AGAGCAACAGGATGCAAATAACCACAAGCAAGAATA", "RUNX1 binding intensity": 3320}, {"sequence": "CATGTGCTTCCGGCTTGATCTGTGGTTATTCTGGTT", "RUNX1 binding intensity": 3010}, {"sequence": "AGACGGTAGGCCAGGAAACCGCAGGCCCCTGCCGGG", "RUNX1 binding intensity": 10600}, {"sequence": "GCACTACATTTCCCAGCTTTCCTCGCGGTAAAGAGA", "RUNX1 binding intensity": 1270}, {"sequence": "CACCGGAAAAGGCAAGCGCGGCCGCGCGGTTGGCGC", "RUNX1 binding intensity": 1160}, {"sequence": "GCGGAGGGAAGCGGAAATACTTGCGGTGGGGGCGAC", "RUNX1 binding intensity": 2210}, {"sequence": "AGCGCGCCGCCGACCGGATGCGGGAACTGGGCTCGG", "RUNX1 binding intensity": 1550}, {"sequence": "CCGCGCACCCGGAACTACCTCCCGACCCGCATCCCC", "RUNX1 binding intensity": 1440}, {"sequence": "GAAACAATTTCCTGTACCTCTGTGGTAAAAATGATA", "RUNX1 binding intensity": 2610}, {"sequence": "AAGAGGAAGTCCCAAATTGCTTTTTAACCACCAACA", "RUNX1 binding intensity": 888}, {"sequence": "GAAGTCACTCAGGGAGGAAACCACAGGGCCGGTCCG", "RUNX1 binding intensity": 863}, {"sequence": "AGGGACTTCCGGTGACCAGAGCACTAGCGCCGCAAA", "RUNX1 binding intensity": 2070}]}]}
